Source: PubChem BioAssay
Sampled rows, rich in hits. Any-hit rate of the full collection: about 1.8%.
LYPLA1 counter = LYPLA1 inhibitors, primary screen, counter-screen for PME1 inhibitor project, biochemical, fluorescence polarization, FP-Rh probe ABPP | inhibition, % at 5.9 µM | AID 2174, 2009 | 320,000 tested, 0.16% active | recombinant LYPLA1;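 active = inhibition above the mean of all tested compounds plus 3 SD, set per campaign, cut at about 14% in these data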;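 note: inhibitors block serine hydrolase probe labeling of LYPLA1 so polarization falls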
PME-1 inh = PME-1 inhibitors via competitive probe labeling, primary screen, biochemical, fluorescence polarization, FP-Rh probe, HTS; recombinant PME-1; inhibition, % at 5.9 µM; 320,000 tested, 0.53% active; Protein phosphatase methylesterase 1 (Homo sapiens), Q9Y570;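 active = inhibition above the campaign mean of all compounds plus 3 SD, cut at about 26% in these data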;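 note: competitive labeling of PME-1 active site by serine hydrolase directed probe; inhibitors block probe labeling so polarization falls and inhibition rises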
LYPLA2 inh = LYPLA2 inhibitors, primary screen, counter-screen for PME1 inhibitor project, biochemical, fluorescence polarization, FP-Rh probe ABPP; Acyl-protein thioesterase 2 (Homo sapiens), O95372; recombinant LYPLA2; inhibition, % at 5.9 µM; 320,000 tested, 0.38% active; AID 2177, 2009;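 active = inhibition above the screen-wide mean plus 3 SD, limit set per campaign, cut at about 26% in these data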
Target sequence (O95372 whole entry, looked up): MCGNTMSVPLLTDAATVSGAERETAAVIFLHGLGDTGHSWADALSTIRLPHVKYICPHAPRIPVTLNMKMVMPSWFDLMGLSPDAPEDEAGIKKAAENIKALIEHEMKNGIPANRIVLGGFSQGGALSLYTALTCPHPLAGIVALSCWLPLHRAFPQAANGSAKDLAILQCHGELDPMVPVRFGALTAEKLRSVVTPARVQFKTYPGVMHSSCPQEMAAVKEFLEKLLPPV
Fam108B inh = mouse Fam108B serine hydrolase inhibitors, primary screen, counter-screen for RBBP9 inhibitor project, biochemical, fluorescence polarization; recombinant Fam108B, FP-Rh probe fluorescence polarization; inhibition, % at 9.51 µM; 300,000 tested, 0.33% active; AID 1947, 2009;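 active = inhibition above the screen mean inhibition plus 3 SD, computed separately per campaign, cut at about 18% in these data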;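 note: inhibitors lower polarization as less probe binds the enzyme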
GSTO1 inh = inhibitors of recombinant GSTO1, primary screen, counter-screen for RBBP9 inhibitor project, biochemical, fluorescence polarization; Glutathione S-transferase omega-1 (Homo sapiens), P78417; activity-based probe fluorescence polarization; inhibition, % at 5.96 µM; 300,000 tested, 1.1% active; AID 1974, 2009;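 active = inhibition above the campaign mean inhibition plus 3 SD, cut at about 35% in these data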
Target sequence (P78417 whole entry, looked up): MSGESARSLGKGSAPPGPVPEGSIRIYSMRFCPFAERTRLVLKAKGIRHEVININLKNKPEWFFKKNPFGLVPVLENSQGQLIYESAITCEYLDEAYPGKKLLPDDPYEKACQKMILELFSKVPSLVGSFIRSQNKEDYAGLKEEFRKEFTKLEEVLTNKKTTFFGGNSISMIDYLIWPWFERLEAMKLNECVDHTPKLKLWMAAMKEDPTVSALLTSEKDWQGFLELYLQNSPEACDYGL
PAD4 inh = human PAD4 inhibitors, primary screen, biochemical, fluorescence polarization, 1536-well format. AID 485272, 2010. 330,000 tested, 0.41% active. inhibition, % at 6.36 µM. recombinant PAD4, RCA probe fluorescence polarization. Protein-arginine deiminase type-4 (Homo sapiens), Q9UM07;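 active = percent inhibition above a cutoff equal to the mean of all tested compounds plus 3 SD, cut at about 15% in these data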
Fam108b inh conf = mouse Fam108b serine hydrolase inhibitors, confirmation, counter-screen for RBBP9 inhibitor project, biochemical, fluorescence polarization, triplicate; shares compounds with Fam108B inh; recombinant Fam108b, FP-Rh probe fluorescence polarization; inhibition, % at 9.51 µM; 930 tested, 44% active; AID 1978, 2009;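 active = inhibition above a limit from the primary screen, the mean over all compounds plus 3 SD, cut at about 19% in these data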;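 note: inhibitors free the probe so polarization falls as inhibition rises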
Fam108b ABPP HTS = inhibition of mouse Fam108b by HTS hits, late-stage follow-up, biochemical, gel-based ABPP, soluble recombinant form | fluorophosphonate probe | shares compounds with Fam108B inh | inhibition, % at 20 µM | 260 tested, 44% active; in the data active = inhibition above about 40%
Numbers stand for hits; i = inactive; nt = no result given.

SMILES	LYPLA1 counter	PME-1 inh	LYPLA2 inh	Fam108B inh	GSTO1 inh	PAD4 inh	Fam108b inh conf	others
CC1=CC(=O)c2c(O)ccc(O)c2C1=O	i	i	i	71.1	68.6	23.2	42.6	Fam108b ABPP HTS=65.0
O=C1c2ccccc2C(=O)c2c([N+](=O)[O-])ccc(O)c21	i	28.6	i	31.2	i	i	36.1	Fam108b ABPP HTS=i
Oc1nc(Nc2cccc(Cl)c2)sc1/C=C1\C=Nc2ccccc21	i	49.2	i	33.9	i	i	33.0	Fam108b ABPP HTS=95.0
CN(C)S(=O)(=O)c1ccc(N2CCCC2)c(C(=O)NCC2CCCO2)c1 (centres undefined)	i	i	i	i	i	i	nt
CC1(OC(=O)c2cccs2)C(=O)C=C2C=C(C3CC3)OC=C2C1=O (centres undefined)	i	i	i	i	i	i	nt
CNS(=O)(=O)c1cn(CC(=O)NCc2ccc(F)cc2)cc1S(=O)(=O)NC	i	i	i	i	i	i	nt
CCN(CC)c1ccc(NC(=O)c2cc3c(OC)cccc3[nH]2)cc1	i	i	i	20.6	i	i	i
CCOC(=O)c1sc(NC(=O)c2cccc(S(=O)(=O)N3c4ccccc4CC3C)c2)cc1C (centres undefined)	i	32.6	i	43.2	i	i	21.0
COc1cc(OC)c(NC(=O)C2CCCO2)cc1Cl (centres undefined)	i	i	i	18.2	i	i	i
Cc1nn(Cc2noc(C(=O)NC3CCC(C)CC3)n2)c(C)c1Br (centres undefined)	i	i	i	i	i	i	nt
COc1cccc(-c2nc(CS(=O)(=O)CC(=O)Nc3ccccc3Cl)c(C)o2)c1	i	i	i	i	i	i	nt
COc1ccc(-c2csc(NC(=O)c3ccccc3NS(=O)(=O)c3ccc(C)cc3)n2)cc1	i	i	i	35.8	i	i	i
O=c1c2c3c(sc2n(CCN2CCCCC2)c(=O)n1Cc1ccco1)CCCCC3	i	i	i	21.1	i	i	28.1
CC(=O)c1ccc([N+](=O)[O-])c(CS(=O)(=O)c2ccccc2)c1	i	i	i	i	i	i	nt
CN(Cc1cccs1)C(=O)c1ccc(Cl)c(S(=O)(=O)N2CCCCCC2)c1	nt	nt	nt	nt	nt	i	nt
CCOC(=O)C1=C(O)c2ccccc2C(=O)/C1=C\c1ccc(CC)cc1	i	i	i	i	i	i	nt
Cc1cccc(NC(=O)/C(C#N)=C/c2ccc(F)cc2)n1	i	i	i	37.8	i	i	i
Cc1ccc(C(=O)N2CCCC(N3CCN(c4ccccc4C)CC3)C2)c(=O)[nH]1 (centres undefined)	i	i	i	i	i	i	nt
COc1ccc(/C=N/NC(=O)c2nn(-c3ccc(Cl)cc3)c(=O)c3c(N)scc23)cc1	i	i	i	i	i	i	nt
CCCCCCCCN1N=N[C@H]2[C@H]1[C@@H]1C[C@H]2N(C(=O)OC(C)(C)C)O1	nt	nt	nt	nt	nt	i	nt
O=C(Nc1ccccc1)Nc1ccc2snnc2c1	i	i	i	i	i	i	nt
COCCN(C(=O)CSc1n[nH]c(-c2ccccc2)n1)c1c(N)n(Cc2ccccc2)c(=O)[nH]c1=O	i	i	i	i	i	i	nt
O=c1[nH]c(-[n+]2ccc3ccccc3c2)c(/C=N/N=C(\[O-])c2ccccc2)s1	i	i	i	18.3	i	i	i
COC(=O)c1c(C(=O)c2ccc(Br)cc2)n(C)c2ccccc12	i	i	i	nt	nt	i	nt
CCc1ccc(S(=O)(=O)/N=C2\C=CC(=O)c3ccccc32)cc1	i	i	i	24.0	66.8	i	20.9
SMILES	LYPLA1 counter	PME-1 inh	LYPLA2 inh	Fam108B inh	GSTO1 inh	PAD4 inh	Fam108b inh conf	others
Cn1cc([N+](=O)[O-])c(C(=O)N2CCN(Cc3ccc4c(c3)OCO4)CC2)n1	i	i	i	i	i	i	nt
Cn1c(NCCc2ccccc2)cc(=O)n(C)c1=O	i	i	i	i	i	i	nt
COc1cc2c(c(OC)c1OC)-c1ccc(N(C)CC(OC)OC)c(=O)cc1[C@@H](NC(C)=O)CC2	i	i	i	19.4	i	i	i
O=C(CC1C(=O)NCCN1C(=O)c1ccc(F)cc1)OCc1ccccc1 (centres undefined)	i	i	i	i	i	i	nt
Oc1cccc(Nc2nc(O)c(/C=C3\C=Nc4ccccc43)s2)c1	i	28.0	i	44.5	i	i	i
COc1cc(S(=O)(=O)Nc2ccc(C)cc2)ccc1N=Cc1c(C)[nH]n(-c2ccc(C)cc2)c1=O	i	i	i	i	i	i	nt
CCN(CC)S(=O)(=O)c1ccc(Nc2ccc(-c3ccc4c(c3)OCCO4)nn2)cc1	i	i	i	20.4	i	i	i
Cc1ccc(C(=O)NC(=S)Nc2ccc3c(c2)OCCO3)c(C)c1	i	i	i	26.4	i	i	i
COc1ccc(NC(=O)c2cccc(N3C(=O)c4ccc(C(=O)Nc5ccc(OC)c(O)c5)cc4C3=O)c2)cc1O	i	i	i	21.0	i	i	25.7
O=c1oc2cc(O)ccc2cc1-c1nc2c(s1)CCc1ccccc1-2	i	i	i	22.4	i	i	23.4
CCc1ccc(S(=O)(=O)Nc2ccccn2)cc1	i	i	i	i	i	i	nt
O=C(CCCN1C(=O)/C(=C\c2ccco2)SC1=S)Nc1ccc(O)cc1C(=O)O	i	i	i	19.6	i	i	i
O=C(Nc1ccc(N2CCOCC2)cc1)Nc1ccc2nc(-c3ccco3)c(-c3ccco3)nc2c1	i	64.5	i	25.6	i	i	i
Cc1ccc(S(=O)(=O)N2CCC(C(=O)OC(C)C(=O)NC3CCCCC3C)CC2)cc1 (centres undefined)	i	i	i	nt	nt	i	nt
NC(=S)N/N=C/c1ccccc1O	i	i	i	i	i	i	nt
CC(=O)Nc1cccc(C(=O)N/N=C/c2ccc(F)cc2)c1	i	i	i	i	i	i	nt
CCN(CC(=O)Nc1ccc2c(c1)OCCO2)C(=O)c1ccc(S(=O)(=O)N(C)C)cc1	i	i	i	i	i	i	nt
O=C1c2ccccc2C2=Nc3ccccc3SC(c3cccc(F)c3)C12 (centres undefined)	i	i	i	21.9	i	i	i
O=C(NN1C(=O)/C(=C/C=C/c2ccco2)SC1=S)c1ccncc1	i	i	i	41.0	i	i	i
CC(C)(C)c1cc[n+](-c2[nH]c(=O)sc2/C=N/N=C(\[O-])c2cccnc2)cc1	i	i	i	i	i	i	nt
